In paper PMC5700166 one finds binding signal data, which are given here for four sequences.

Holding throughout (experiment): protein-binding microarray (PBM); PBM: ~300 nM protein, 6 mM HEPES pH 7.8, 80 mM KCl, 0.5 mM EDTA, 0.5 mM EGTA, 6% glycerol, 35 ng/ul poly-dIdC, 1% milk, 1 h, room temperature; Ap Aiptasia and Nv Nematostella (sea anemones) / Co Capsaspora / Aq Amphimedon (sponge) / Dm Drosophila / Hu human; RHD is the Rel homology domain; high values mean tight binding
Holding throughout (conditions): dsDNA, one strand shown

Test [1] concerns the target T1, GST-Ap-NF-kB RHD (Exaiptasia pallida (Aiptasia), UniProt A0A913YAJ5 2-422).
T1 sequence: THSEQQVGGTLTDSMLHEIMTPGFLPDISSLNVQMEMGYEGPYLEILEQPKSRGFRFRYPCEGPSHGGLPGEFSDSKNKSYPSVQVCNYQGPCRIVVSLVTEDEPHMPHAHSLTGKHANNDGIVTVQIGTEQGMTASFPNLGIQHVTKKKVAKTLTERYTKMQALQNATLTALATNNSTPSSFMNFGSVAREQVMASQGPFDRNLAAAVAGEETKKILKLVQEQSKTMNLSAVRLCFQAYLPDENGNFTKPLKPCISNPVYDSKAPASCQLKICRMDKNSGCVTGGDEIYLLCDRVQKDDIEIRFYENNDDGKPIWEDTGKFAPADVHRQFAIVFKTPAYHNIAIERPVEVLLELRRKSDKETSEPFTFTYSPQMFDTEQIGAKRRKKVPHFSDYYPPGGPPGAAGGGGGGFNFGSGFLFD

Test [2] addresses T2, GST-Nv-NF-kB (Cys allele) (Nematostella vectensis, UniProt E5G601 2-411).
T2 sequence: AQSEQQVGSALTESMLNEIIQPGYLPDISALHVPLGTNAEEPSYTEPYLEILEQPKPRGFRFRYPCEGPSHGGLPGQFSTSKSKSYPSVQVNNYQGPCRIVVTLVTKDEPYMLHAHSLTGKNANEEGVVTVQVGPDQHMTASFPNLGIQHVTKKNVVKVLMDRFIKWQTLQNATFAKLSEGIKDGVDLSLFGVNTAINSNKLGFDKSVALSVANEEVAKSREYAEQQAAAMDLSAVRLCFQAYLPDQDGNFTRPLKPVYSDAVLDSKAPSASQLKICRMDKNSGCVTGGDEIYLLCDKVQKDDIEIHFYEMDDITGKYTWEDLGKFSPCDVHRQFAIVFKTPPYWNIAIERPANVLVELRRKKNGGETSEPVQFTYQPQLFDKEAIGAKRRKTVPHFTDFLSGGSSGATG

Test [3] addresses T3, GST-Nv-NF-kB (Ser allele) (Nematostella vectensis, UniProt A7UNT2 2-411).
T3 sequence: T2 sequence with Q21R, C66S, S207N, E215Q, V217A, E225K, A268E, D399E

In test [4] the target is T4, GST-Co-NF-kB (Capsaspora owczarzaki, UniProt F1ARL5 200-546).
T4 sequence: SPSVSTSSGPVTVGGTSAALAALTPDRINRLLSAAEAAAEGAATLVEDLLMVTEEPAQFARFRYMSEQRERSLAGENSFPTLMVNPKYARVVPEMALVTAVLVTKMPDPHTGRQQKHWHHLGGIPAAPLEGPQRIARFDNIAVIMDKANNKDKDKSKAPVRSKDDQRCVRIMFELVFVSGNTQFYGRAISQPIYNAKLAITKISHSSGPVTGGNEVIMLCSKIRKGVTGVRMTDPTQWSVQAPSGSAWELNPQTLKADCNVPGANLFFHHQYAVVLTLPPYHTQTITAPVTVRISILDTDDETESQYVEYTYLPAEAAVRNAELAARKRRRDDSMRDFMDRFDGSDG

The target of test [5] is T5, GST-Dm-Relish (Drosophila melanogaster, UniProt Q94527 99-473).
T5 sequence: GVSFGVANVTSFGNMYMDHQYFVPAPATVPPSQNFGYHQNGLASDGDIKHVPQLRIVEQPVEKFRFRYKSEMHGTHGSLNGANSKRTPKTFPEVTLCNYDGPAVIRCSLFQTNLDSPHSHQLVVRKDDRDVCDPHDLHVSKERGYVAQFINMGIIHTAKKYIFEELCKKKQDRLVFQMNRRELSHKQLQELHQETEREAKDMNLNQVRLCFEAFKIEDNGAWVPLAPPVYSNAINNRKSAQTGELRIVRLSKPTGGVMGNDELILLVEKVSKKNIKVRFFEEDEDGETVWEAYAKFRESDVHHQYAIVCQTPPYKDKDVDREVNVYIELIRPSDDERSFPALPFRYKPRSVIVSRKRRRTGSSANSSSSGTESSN

For test [6], the target named is T6, GST-Aq-NF-kB (Amphimedon queenslandica, UniProt A9Y5G7 2-389).
T6 sequence: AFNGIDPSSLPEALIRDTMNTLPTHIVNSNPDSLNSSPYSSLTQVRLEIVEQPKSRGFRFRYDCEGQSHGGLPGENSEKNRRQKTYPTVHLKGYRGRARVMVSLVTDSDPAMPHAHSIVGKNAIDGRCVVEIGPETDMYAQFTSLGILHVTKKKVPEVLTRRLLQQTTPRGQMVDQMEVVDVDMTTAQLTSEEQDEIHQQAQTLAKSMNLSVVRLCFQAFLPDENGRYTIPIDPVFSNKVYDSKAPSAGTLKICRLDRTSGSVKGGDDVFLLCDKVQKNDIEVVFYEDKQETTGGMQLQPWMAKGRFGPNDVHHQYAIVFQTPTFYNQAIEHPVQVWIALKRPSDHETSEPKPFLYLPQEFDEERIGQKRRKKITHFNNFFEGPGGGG

Changes are numbered by the printed parent chain.

In the case of “CCGATTAACATCAGAAATCCCAATGATGTTAATCGGGTCTTGATTCGCTTGACGCTGCTG”, the binding signal is 2.44 z-score in test [1]; 2.13 z-score in test [2]; 1.82 z-score in test [3]; 1.84 z-score in test [4]; 5.13 z-score in test [5]; 2.14 z-score in test [6].
Turning to “CCGATTAACATCAGGGAAGTACATGATGTTAATCGGGTCTTGATTCGCTTGACGCTGCTG”, the binding signal was 1.18 z-score in test [1]; 1.34 z-score in test [2]; 1.35 z-score in test [3]; 1.54 z-score in test [4]; 9.23 z-score in test [5]; 2.86 z-score in test [6].
Regarding “CCGATTAACATCAGGGAATACACTGATGTTAATCGGGTCTTGATTCGCTTGACGCTGCTG”, the binding signal in test [1] is 2.66 z-score; in test [2] it was 2.43 z-score; in test [3], 2.21 z-score; in test [4] it was 2.5 z-score; in test [5], 2.61 z-score; in test [6], 3.68 z-score.
Turning to “CCGATTAACATCAATTTCCCGTATGATGTTAATCGGGTCTTGATTCGCTTGACGCTGCTG”, the binding signal in test [1] is 2.46 z-score; in test [2], 4.12 z-score; in test [3], 4.4 z-score; in test [4] it was 3.1 z-score; in test [5] it was 1.58 z-score; in test [6] it was 3.17 z-score.
